# Results as given in PubChem BioAssay (NCATS).
# Values without a mark were called inactive. Inconclusive results are not listed. Where a call stands in place of a potency, no number is given. The source made the active and inactive calls. Unless noted, calls come from the whole dose curve; as a rule, active = well fitted curve in the direction sought with a large enough effect; inconclusive = small, poorly fitted or top-dose-only effect, or another doubt; inactive = no such curve, though single readings can be large; an effect the other way counts as inactive or inconclusive.
# How the values were obtained:
# [1] = target: Cytochrome P450 2D6 (Homo sapiens) (UniProt P10635); test: qHTS Assay for Inhibitors and Substrates of Cytochrome P450 2D6 (AID 891);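 note: luciferin methyl ether substrate demethylated by CYP2D6 with NADPH regeneration; nearly all actives have a fitted effect of over 60% in size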
# Method in brief: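 Luminescent read-out of luciferin formed by 5 nM human CYP2D6 demethylating 30 uM Luciferin-ME EGE (Km level) over 60 min at room temperature after NADPH regeneration addition. Data normalized to full inhibition by 1.43 uM quinidine.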
# [2] = qHTS Assay for Identification of Small Molecule Agonists for Hypoxia Response Element Signaling Pathway (AID 914; active = well fitted activation curve with a large enough effect in the signal ratio, with a control signal flat, not every such curve was filed as active; the % refers to the signal ratio); details: ME-180 (cervical carcinoma) HRE-bla reporter, beta-lactamase ratio, CoCl2, 17 h; stronger effect = higher value
# Method in brief: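 HRE-bla ME-180 assay for agonist-like enhancement of an EC50 CoCl2 stimulus: 17 h at 37 degrees Celsius, CCF4 for 2.5 h, ratiometric 460/530 nm signal converted to %Activity and fitted to AC50.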
# [3] = Confirmation and Secondary Assay for Modulators of Hemoglobin Beta Chain Splicing at IVS2 654 locus (AID 910);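 note: per-well total GFP intensity by laser scanning cytometry after 2-day treatment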
# Method in brief: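 HeLa cells stably carrying EGFP interrupted by mutant beta-globin IVS2-654 intron (CMV-driven) were treated with compound for 2 days at 37C; corrected splicing was scored as total peak GFP intensity per well (488 nm excitation, 500-520 nm emission).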
# Sequence of Cytochrome P450 2D6 (Homo sapiens) (P10635 whole entry, looked up): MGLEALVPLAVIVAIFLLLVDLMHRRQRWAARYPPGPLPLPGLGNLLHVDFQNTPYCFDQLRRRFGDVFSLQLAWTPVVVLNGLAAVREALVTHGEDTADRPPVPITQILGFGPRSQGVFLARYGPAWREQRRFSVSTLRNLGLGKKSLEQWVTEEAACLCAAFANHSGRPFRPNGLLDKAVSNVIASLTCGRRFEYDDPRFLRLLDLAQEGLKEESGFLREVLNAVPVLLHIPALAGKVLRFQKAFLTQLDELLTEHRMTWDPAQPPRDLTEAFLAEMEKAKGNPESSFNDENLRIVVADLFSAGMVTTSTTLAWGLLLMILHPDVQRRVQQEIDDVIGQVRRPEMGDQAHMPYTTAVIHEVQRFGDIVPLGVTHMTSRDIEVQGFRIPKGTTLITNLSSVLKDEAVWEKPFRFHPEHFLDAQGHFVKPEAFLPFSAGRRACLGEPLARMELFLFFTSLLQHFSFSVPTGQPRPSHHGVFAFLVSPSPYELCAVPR
compound,measurement,setting,value
CN=C(NC#N)Nc1ccc(C2=NNC(=O)C[C@@H]2C)cc1,Potency,[1],inactive
same,activation,[2],1.72%
O=C(O)CCC(=O)C(=O)O,"activity change, negative = inhibition",[1],16.8% [at 11.4 µM]
CCOc1ccc2c(c1)C(C)=CC(C)(C)N2,outcome,[3],inactive
CC1=C(/C=C/C(C)=C/C=C/C(C)=C/CO)C(C)(C)CCC1,outcome,[3],inactive
Cc1onc(-c2ccccc2)c1C(=O)N[C@@H]1C(=O)N2[C@@H]1SC(C)(C)[C@@H]2C(=O)O,activation,[2],-2.15%
